Assay results reported in PubChem BioAssay.
The source made the active and inactive calls. Unless noted, the rule behind the calls is not given here.

Tests used:
[1] = target: Alpha-bungarotoxin (Bungarus multicinctus) (UniProt P60615); test: alpha-bungarotoxin binders on microarray, profiling panel, artefact control for SMM control protein annotation, biochemical, small-molecule microarray, Alexa647 label, 635/667 nm fluorescence (AID 1117); details: alpha-BTX-A647 binding fluorescence, higher = more signal
[2] = target: E3 ubiquitin-protein ligase XIAP (Homo sapiens) (UniProt P98170); test: XIAP binders, primary screen, biophysical, small-molecule microarray, fluorescence 635 nm (AID 1181); details: small-molecule microarray binding, higher = more signal;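 note: score merges 667 nm emission and signal to noise over triplicate slides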
[3] = system: XIP peptide (Xip251-270) binding; test: small-molecule binders of XIP peptide, primary screen, biochemical, small-molecule microarray, fluorescence 635/667 nm, 0.1 µg/mL protein (AID 1182); details: fluorescent protein binding, 635 nm, higher = more signal, called active from +8 up or from −8 down
[4] = system: XIP peptide (Xip251-270); test: small-molecule binders of XIP peptide, primary screen, biochemical, small-molecule microarray, fluorescence 635/667 nm, 0.5 µg/mL protein (AID 1183); details: small-molecule microarray binding, fluorescence 635 nm; higher = more signal
[5] = Plasmodium falciparum growth inhibition, primary screen, strain 3D7, DAPI fluorescence, 100 nL (AID 1184);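 note: parasites grown inside human red blood cells in medium with human serum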; details: P. falciparum 3D7 growth, 3 d, higher = more signal
[6] = target: Homeobox protein Hox-A13 (Mus musculus) (UniProt Q62424); test: inhibitors of HoxA13-DNA binding, primary screen, biochemical, fluorescence polarization, labeled oligonucleotide (AID 1185); details: 15 min, higher = more signal, called active from +8 up or from −8 down
[7] = inhibitors of hydroxyurea-induced Chk1 phosphorylation, primary screen, imaging, HeLa, phospho-Chk1 antibody, percent positive cells (AID 1186); details: hydroxyurea-induced phospho-Chk1 immunofluorescence imaging, higher = more signal
[8] = inhibitors of hydroxyurea-induced Chk1 phosphorylation, primary screen, imaging, HeLa, phospho-Chk1 nuclear intensity (AID 1187); details: hydroxyurea-induced phospho-Chk1 immunofluorescence imaging, higher = more signal
[9] = P. aeruginosa biofilm formation inhibitors, primary screen, PAO1 strain, BacTiter-Glo luminescence, LB-PBS (AID 1144); details: 12 h, higher = more signal
[10] = P. aeruginosa biofilm formation inhibitors, primary screen, strain PAO1, LB-PBS medium, absorbance 600 nm (AID 1176); details: P. aeruginosa PAO1 growth/biofilm, A600, 12 h; higher = more signal

E3 ubiquitin-protein ligase XIAP (Homo sapiens), sequence (P98170 whole entry, looked up): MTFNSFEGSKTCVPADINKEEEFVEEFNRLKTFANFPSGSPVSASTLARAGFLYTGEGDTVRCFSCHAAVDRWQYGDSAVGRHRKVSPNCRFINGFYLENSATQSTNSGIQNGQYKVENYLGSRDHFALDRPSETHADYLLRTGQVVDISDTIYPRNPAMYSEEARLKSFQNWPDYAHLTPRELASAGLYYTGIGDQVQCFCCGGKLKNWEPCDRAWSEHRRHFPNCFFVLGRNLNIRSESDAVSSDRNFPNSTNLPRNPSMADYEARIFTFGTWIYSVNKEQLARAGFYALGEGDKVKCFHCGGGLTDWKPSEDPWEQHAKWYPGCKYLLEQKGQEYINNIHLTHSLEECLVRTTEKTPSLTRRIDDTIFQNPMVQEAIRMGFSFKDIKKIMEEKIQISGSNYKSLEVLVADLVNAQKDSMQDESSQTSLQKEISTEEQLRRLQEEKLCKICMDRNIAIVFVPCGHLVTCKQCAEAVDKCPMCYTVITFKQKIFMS
Homeobox protein Hox-A13 (Mus musculus), sequence (Q62424 whole entry, looked up): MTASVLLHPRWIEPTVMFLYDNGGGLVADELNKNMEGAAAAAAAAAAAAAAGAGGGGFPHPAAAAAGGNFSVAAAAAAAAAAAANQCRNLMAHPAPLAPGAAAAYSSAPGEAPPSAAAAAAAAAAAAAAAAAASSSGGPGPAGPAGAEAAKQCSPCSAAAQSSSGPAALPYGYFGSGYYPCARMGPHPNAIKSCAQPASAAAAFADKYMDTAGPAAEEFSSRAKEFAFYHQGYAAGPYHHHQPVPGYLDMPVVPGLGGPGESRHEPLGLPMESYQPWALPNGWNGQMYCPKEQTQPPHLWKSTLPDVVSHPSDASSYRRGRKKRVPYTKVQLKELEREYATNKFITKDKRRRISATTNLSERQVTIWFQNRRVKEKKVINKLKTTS
Alpha-bungarotoxin (Bungarus multicinctus), sequence (P60615 whole entry, looked up): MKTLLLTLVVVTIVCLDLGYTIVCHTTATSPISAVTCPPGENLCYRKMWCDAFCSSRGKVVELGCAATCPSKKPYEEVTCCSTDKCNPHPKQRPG

CCOC(=O)C[C@H]1[C@H](OC(=O)c2cc3ccccc3oc2=O)[C@@H](NC(=O)c2ccccc2)c2cc(OCCCO)ccc2N1C(=O)Cc1ccc(OC)cc1
composite z-score [1]: 0.693
composite z-score [2]: -0.139
composite z-score [3]: 0.282 (inactive)
composite z-score [4]: 0.273
z-score [5]: -2.11
z-score [6]: -0.814 (inactive)
z-score [7]: -0.35 (inactive)
z-score [8]: -0.0607 (inactive)

C=C1C=C(Br)C2(OCCCO2)[C@H]2OC12 (stereo partly specified)
z-score [9]: -0.109 (inactive)
z-score [10]: -0.233 (inactive)
composite z-score [2]: 0.0009
composite z-score [3]: -0.584 (inactive)
composite z-score [4]: -0.135
z-score [5]: 1.19
z-score [6]: -1.06 (inactive)

COc1c(C)cc(-c2cc3c(c(CCc4ccccc4)n2)[Si](C(C)C)(C(C)C)OC3)cc1C
composite z-score [1]: -0.382
composite z-score [2]: -0.172
composite z-score [3]: 0.461 (inactive)
composite z-score [4]: -0.436
z-score [5]: -0.633
z-score [6]: -0.207 (inactive)
z-score [7]: -0.666 (inactive)
z-score [8]: -0.461 (inactive)

COc1ccc(/C=C/C(=O)c2cccc(OCC(=O)OC(C)(C)C)c2)cc1
composite z-score [1]: 0.45
composite z-score [2]: 0.0374
composite z-score [3]: 0.401 (inactive)
composite z-score [4]: 0.247
z-score [5]: -0.732
z-score [6]: -3.31 (inactive)
z-score [7]: -0.0499 (inactive)
z-score [8]: 0.373 (inactive)
